Experimental data taken from the supplement of paper PMC9925115.
Where a name gives a salt, the structure may show the parent alone. ± gives the uncertainty stated by the source.

Tested on: FLX1
Assay: cell viability z-score within plate (CellTiter-Glo), mean of 3 biological replicates; higher = higher viability relative to plate (less growth inhibition)
Details: 2 µM; time (hr): 120
Protocol: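 FLX1 fibrolamellar carcinoma cells (DNAJB1-PRKACA fusion), 600 cells/well in 384-well plates, treated with a Selleck kinase inhibitor library (L1200) at 2 uM for 5 days (120 hr); viability by CellTiter-Glo. A z-score was computed within each plate and averaged over three biological replicates.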

`CC(C)n1nc(-c2ccc3oc(N)nc3c2)c2c(N)ncnc21` and `Cn1cnc(N)c2ncnc1-2` [3-Methyladenine (3-MA)] are within error of each other in “cell viability z-score within plate” value: 0.871 ± 0.17 for the first, 0.219 ± 0.67 for the second.

First: C[C@@H]1CN(CC(=O)Nc2ccc3c(c2)Cc2cccc(-c4cc(=O)cc(N5CCOCC5)o4)c2S3)C[C@H](C)O1
Second: CC(C)(C)c1cc(NC(=O)Nc2ccc(-c3cn4c(n3)sc3cc(OCCN5CCOCC5)ccc34)cc2)no1 [Quizartinib (AC220)]
The “cell viability z-score within plate” value of the first is higher: 0.915 ± 0.16 for the first, -0.415 ± 0.29 for the second.

`O=C(Nc1ccc(-c2ccnc(Nc3ccc(N4CCOCC4)cc3)n2)cc1)C1CCCN1` (stereo not given) and `COC(=O)Nc1ccc(-c2nc(N3CCOCC3)c3cnn(C4CCN(C(=O)OC)CC4)c3n2)cc1` are within error of each other in “cell viability z-score within plate” value: 0.342 ± 0.56 for the first, 0.411 ± 0.44 for the second.

Compared with `CCc1nc(-c2cccc(C)c2)c(-c2ccnc(NC(=O)c3ccccc3)c2)s1`, `CN(C)Cc1cccc(N/C(=C2\C(=O)Nc3cc(C(N)=O)ccc32)c2ccccc2)c1` is lower in “cell viability z-score within plate” value: 0.996 ± 0.36 for the first, -0.208 ± 0.31 for the second.

First: CC(C)c1cnn2c(NCc3ccccc3)cc(NCCCCCCN)nc12
Second: CCn1c2ccccc2c2cc(Nc3ccnc(NCCCN4CCOCC4)n3)ccc21
The “cell viability z-score within plate” value of the first is lower: 0.577 ± 0.3 for the first, 1.38 ± 0.26 for the second.

`NCC(=O)Nc1ccc(-n2nc(C(F)(F)F)cc2-c2ccc3c(ccc4ccccc43)c2)cc1` and `CCOc1ccn(-c2ccc(F)cc2)c(=O)c1C(=O)Nc1ccc(Oc2ccnc(N)c2Cl)c(F)c1` are within error of each other in “cell viability z-score within plate” value: 0.225 ± 0.2 for the first, -0.36 ± 1.2 for the second.

First: CCN1/C(=C/C(C)=O)Sc2ccc(OC)cc21
Second: COc1ccccc1-c1cc(Nc2cccc(CS(N)(=O)=O)c2)ncn1
The “cell viability z-score within plate” value of the first is lower: -1.85 ± 0.92 for the first, 0.545 ± 1.1 for the second.

First: CCC[C@H](NC(=O)/C(C#N)=C/c1cccc(Br)n1)c1ccccc1 [Degrasyn (WP1130)]
Second: O=c1sn(-c2cccc3ccccc23)c(=O)n1Cc1ccccc1 [Tideglusib]
The “cell viability z-score within plate” value of the first is higher: -0.0534 ± 0.15 for the first, -2.63 ± 1.1 for the second.

First: Fc1cc(-c2cccc3ncc(-c4cnn(C5CCNCC5)c4)nc23)cc(F)c1CN1CCOCC1
Second: CS(=O)(=O)N1CCN(Cc2cc3nc(-c4cccc5[nH]ncc45)nc(N4CCOCC4)c3s2)CC1 [Pictilisib (GDC-0941)]
The “cell viability z-score within plate” value of the first is lower: -1.08 ± 1.1 for the first, 1.08 ± 0.18 for the second.

Going from `Cc1cc(CS(=O)(=O)c2ccccc2)cc(OCc2ccc(CN3CCC[C@@H]3CO)cc2)c1` to `O=C(O)c1ccc(-c2c[nH]c3ncc(-c4ccccc4)cc23)cc1C1CCCC1`, the “cell viability z-score within plate” value falls from 0.378 ± 0.24 to -1.12 ± 1.1.

`Cc1c(CN2CCN(C(=O)[C@H](C)O)CC2)sc2c(N3CCOCC3)nc(-c3cnc(N)nc3)nc12` [Apitolisib (GDC-0980, RG7422)] and `CCOc1cc(N2CCC(O)CC2)ccc1Nc1ncc2c(n1)N(C)c1ccccc1C(=O)N2C` are within error of each other in “cell viability z-score within plate” value: 0.169 ± 0.42 for the first, 0.413 ± 1.6 for the second.

`O=S(=O)(c1cccc2cnccc12)N1CCCNCC1` [Fasudil (HA-1077) HCl] and `O=C(c1ccc(/C=C/c2n[nH]c3ccccc23)cc1)N1CCNCC1` are within error of each other in “cell viability z-score within plate” value: 0.511 ± 0.42 for the first, 0.449 ± 0.26 for the second.

`CC(C)(C)c1cnc(CSc2cnc(NC(=O)C3CCNCC3)s2)o1` and `O=C(NC1CCNCC1)c1n[nH]cc1NC(=O)c1c(Cl)cccc1Cl` are within error of each other in “cell viability z-score within plate” value: -1.06 ± 1.3 for the first, -0.72 ± 0.28 for the second.

`CC(C)CC(=O)Nc1n[nH]c2c1CN(C(=O)C1CCN(C)CC1)C2(C)C` and `C[C@H]1[C@H](C)CC[C@]2(C(=O)O)CC[C@]3(C)C(=CC[C@@H]4[C@@]5(C)C[C@@H](O)[C@H](O)[C@@](C)(CO)[C@@H]5CC[C@]43C)[C@H]12` [Asiatic Acid] are within error of each other in “cell viability z-score within plate” value: 0.0889 ± 0.24 for the first, 0.124 ± 0.46 for the second.

`Cc1csc(-c2nnc(Nc3ccc(Oc4ncccc4-c4ccnc(N)n4)cc3)c3ccccc23)c1` and `C[C@H](Nc1ncnc2nc[nH]c12)c1cc2cccc(Cl)c2c(=O)n1-c1ccccc1` [Duvelisib (IPI-145, INK1197)] are within error of each other in “cell viability z-score within plate” value: -0.507 ± 1.2 for the first, 0.585 ± 0.95 for the second.

`Cc1ccc(Nc2nccc(N(C)c3ccc4c(C)n(C)nc4c3)n2)cc1S(N)(=O)=O` and `COc1cc(Nc2ncc(F)c(Nc3ccc4c(n3)N(COP(=O)(O)O)C(=O)C(C)(C)O4)n2)cc(OC)c1OC` [Fostamatinib (R788)] are within error of each other in “cell viability z-score within plate” value: -0.43 ± 0.49 for the first, 0.458 ± 0.74 for the second.

First: COc1cc(N2CCC(N)CC2)ccc1Nc1ncc(Cl)c(-c2c[nH]c3ccccc23)n1
Second: CCc1cc(Nc2nccc(-c3c(-c4ccc(OC)c(C(=O)Nc5c(F)cccc5F)c4)nc4ccccn34)n2)c(OC)cc1N1CCC(N2CCN(S(C)(=O)=O)CC2)CC1
The “cell viability z-score within plate” value of the first is lower: -0.695 ± 0.23 for the first, 0.744 ± 0.54 for the second.

`O=C1NC(=O)C(=Cc2ccc(-c3ccc(F)cc3)o2)S1` (stereo in doubt) and `C=CCc1ccc(O)c(-c2ccc(O)c(CC=C)c2)c1` [Honokiol] are within error of each other in “cell viability z-score within plate” value: 0.244 ± 0.32 for the first, 0.237 ± 0.16 for the second.

`COc1ccc(F)c(F)c1C(=O)c1cnc(NC2CCN(S(C)(=O)=O)CC2)nc1N` and `Cn1cnc2c(F)c(Nc3ccc(Br)cc3F)c(C(=O)NOCCO)cc21` are within error of each other in “cell viability z-score within plate” value: 0.272 ± 0.44 for the first, -0.254 ± 0.15 for the second.

`Cc1[nH]nc2ccc(-c3cncc(OC[C@@H](N)Cc4ccccc4)c3)cc12` and `CC(C)(C)c1cc(/C=C(\C#N)C(N)=S)cc(C(C)(C)C)c1O` [Tyrphostin AG 879] are within error of each other in “cell viability z-score within plate” value: 0.657 ± 0.13 for the first, 0.585 ± 0.3 for the second.
